According to PubChem BioAssay (NCI):
This is part of a sample that, as a whole, favours compounds with a hit. Of some 79,000 tested, about 15% had one in any assay. Values without a mark were called inactive. Active and inactive are the calls of the source. Cut-off read from the data, not from the text of the source: active = growth inhibition above about 70%; inactive = the rest.

How the values were obtained:
[1] = NCI Yeast Anticancer Drug Screen. Data for the rad52 strain (AID 147);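 note: 0% = growth of vehicle-treated control cultures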; settings: S. cerevisiae rad52 mutant growth inhibition, active compounds read high
In short: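 Vehicle-treated cultures served as the reference for growth inhibition of compound-exposed yeast bearing a DNA repair mutation.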

[2] = NCI Yeast Anticancer Drug Screen. Data for the wt1 strain (AID 149);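 note: 0% = growth of vehicle-treated wt1 cultures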; settings: S. cerevisiae wt1 strain (SPY 50644) growth inhibition, active compounds read high
In short: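 Vehicle-normalised growth inhibition; strain wt1; compound exposure.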

[3] = NCI Yeast Anticancer Drug Screen. Data for the rad50EPP+ strain (AID 151);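 note: 0% = growth of vehicle-treated control cultures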; settings: S. cerevisiae rad50 mutant strain, active compounds read high
In short: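 In this screen, rad50EPP+ yeast were exposed to compounds. Growth inhibition was scored against vehicle-treated controls.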

[4] = NCI Yeast Anticancer Drug Screen. Data for the mgt1 strain (AID 153); settings: S. cerevisiae mgt1 mutant growth inhibition, active compounds read high
In short: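 mgt1 strain exposed; growth vs vehicle control recorded as inhibition.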

[5] = NCI Yeast Anticancer Drug Screen. Data for the rad50 strain (AID 155);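 note: 0% = growth of vehicle-only cultures of the same strain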; settings: S. cerevisiae rad50 strain growth inhibition, active compounds read high
In short: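 A DNA repair-deficient yeast mutant serves as the test organism; compound-induced growth inhibition is calculated against vehicle-treated cells.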

[6] = NCI Yeast Anticancer Drug Screen. Data for the mec2-1 strain (AID 157); settings: S. cerevisiae mec2-1 strain, active compounds read high
In short: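 Vehicle-treated cultures served as reference for growth inhibition of compound-exposed mec2-1 yeast.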

[7] = NCI Yeast Anticancer Drug Screen. Data for the rad14 strain (AID 159);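 note: 0% = growth of vehicle-treated control cultures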; settings: S. cerevisiae rad14 strain growth inhibition, active compounds read high
In short: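 Vehicle-treated cultures served as the baseline for growth inhibition of a DNA repair-mutant yeast strain exposed to each compound.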

[8] = NCI Yeast Anticancer Drug Screen. Data for the sgs1 mgt1 strain (AID 161);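 note: 0% = growth of cultures given vehicle only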; settings: S. cerevisiae sgs1 mgt1 strain, active compounds read high
In short: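 Read-out: growth inhibition vs vehicle controls. Cells: mutant yeast strain deficient in DNA damage repair.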

[9] = NCI Yeast Anticancer Drug Screen. Data for the CLN2oe strain (AID 163);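 note: 0% = growth of vehicle-only control cultures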; settings: S. cerevisiae CLN2oe strain, active compounds read high
In short: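 Inhibition relative to vehicle-treated yeast is reported. Cells: strain with genetic alteration in cell-cycle control, grown with compound.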

[10] = NCI Yeast Anticancer Drug Screen. Data for the cln2 rad14 strain (AID 165);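 note: 0% = growth equal to vehicle treated cultures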; settings: S. cerevisiae cln2 rad14 strain, active compounds read high
In short: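 Each compound was tested on cln2 rad14 yeast. Inhibition of growth was calculated against vehicle-exposed controls.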

[11] = NCI Yeast Anticancer Drug Screen. Data for the bub3 strain (AID 167); settings: S. cerevisiae bub3 mutant strain, active compounds read high
In short: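 Inhibition values come from growth of compound-treated mutant yeast normalised to vehicle-treated controls.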

[12] = NCI Yeast Anticancer Drug Screen. Data for the wt2 strain (AID 169);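 note: 0% = growth of vehicle-treated yeast cultures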; settings: S. cerevisiae wt2 strain growth inhibition, active compounds read high
In short: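 Inhibition of yeast growth was determined after compound treatment, normalised to controls receiving only vehicle.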

[13] = NCI Yeast Anticancer Drug Screen. Data for the sgs1 strain (AID 173);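 note: 0% = growth of vehicle-only control cultures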; settings: S. cerevisiae sgs1 mutant, active compounds read high
In short: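 Screen format: yeast with repair or checkpoint alterations, compound exposure, growth read relative to vehicle.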

[14] = NCI Yeast Anticancer Drug Screen. Data for the mlh1 rad18 strain (AID 175); settings: S. cerevisiae mlh1 rad18 strain growth inhibition, active compounds read high
In short: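 Vehicle-treated cultures served as the reference for growth inhibition in a yeast strain carrying DNA damage repair alterations exposed to each compound.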

[15] = NCI Yeast Anticancer Drug Screen. Data for the rad18 strain (AID 177); settings: S. cerevisiae rad18 mutant growth inhibition, active compounds read high
In short: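 Test articles were incubated with altered yeast defective in DNA damage repair. Results are given as inhibition of growth versus vehicle.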

[16] = NCI Yeast Anticancer Drug Screen. Data for the mlh1 strain (AID 171);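 note: 0% = growth of vehicle-treated control cultures of the same strain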; settings: S. cerevisiae mlh1 strain growth inhibition, active compounds read high
In short: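 Vehicle-normalised growth inhibition of a repair- or checkpoint-altered yeast strain following compound treatment.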

[17] = at 5.0 µM (retest, dose inferred, filed as 0.5)
[18] = at 50.0 µM (retest, dose inferred, filed as 5.0)

CC(C)(CN1CCCCC1)C(=O)CC(SCCS(=O)(=O)O)c1ccccc1 (stereo unspecified)
growth inhibition ([1]; at 1.2 µM): 6%
growth inhibition ([1]; at 3.7 µM): 4%
growth inhibition ([1]; at 11.0 µM): 25%
growth inhibition ([1]; at 33.0 µM): 34%
growth inhibition ([1]; at 100.0 µM): 18%
growth inhibition ([2]; at 1.2 µM): -63%
growth inhibition ([2]; at 3.7 µM): 1%
growth inhibition ([2]; at 11.0 µM): 0%
growth inhibition ([2]; at 33.0 µM): 4%
growth inhibition ([2]; at 100.0 µM): 10%
growth inhibition ([3]; at 1.2 µM): 1%
growth inhibition ([3]; at 3.7 µM): 0%
growth inhibition ([3]; at 11.0 µM): -1%
growth inhibition ([3]; at 33.0 µM): -1%
growth inhibition ([3]; at 100.0 µM): -5%
growth inhibition ([4]; at 1.2 µM): 1%
growth inhibition ([4]; at 3.7 µM): 5%
growth inhibition ([4]; at 11.0 µM): 6%
growth inhibition ([4]; at 33.0 µM): 8%
growth inhibition ([4]; at 100.0 µM): 12%
growth inhibition ([5]; at 1.2 µM): 1%
growth inhibition ([5]; at 3.7 µM): 4%
growth inhibition [5, 17]: 10%
growth inhibition ([5]; at 11.0 µM): 8%
growth inhibition ([5]; at 33.0 µM): 14%
growth inhibition [5, 18]: 7%
growth inhibition ([5]; at 50.0 µM): 9.6%
growth inhibition ([5]; at 100.0 µM): 11%
growth inhibition ([6]; at 1.2 µM): -1%
growth inhibition ([6]; at 3.7 µM): -4%
growth inhibition [6, 17]: 11%
growth inhibition ([6]; at 11.0 µM): 0%
growth inhibition ([6]; at 33.0 µM): 9%
growth inhibition [6, 18]: -3%
growth inhibition ([6]; at 50.0 µM): -12.1%
growth inhibition ([6]; at 100.0 µM): 8%
growth inhibition ([7]; at 1.2 µM): 3%
growth inhibition ([7]; at 3.7 µM): 9%
growth inhibition ([7]; at 11.0 µM): 17%
growth inhibition ([7]; at 33.0 µM): 31%
growth inhibition ([7]; at 100.0 µM): 39%
growth inhibition [8, 17]: 17%
growth inhibition [8, 18]: 1%
growth inhibition ([8]; at 50.0 µM): -2%
growth inhibition ([9]; at 1.2 µM): -6%
growth inhibition ([9]; at 3.7 µM): 0%
growth inhibition ([9]; at 11.0 µM): 8%
growth inhibition ([9]; at 33.0 µM): 15%
growth inhibition ([9]; at 100.0 µM): 31%
growth inhibition [10, 17]: 72% (active)
growth inhibition [10, 18]: 69%
growth inhibition ([10]; at 50.0 µM): 46.3%
growth inhibition ([11]; at 1.2 µM): -1%
growth inhibition ([11]; at 3.7 µM): -6%
growth inhibition [11, 17]: 19%
growth inhibition ([11]; at 11.0 µM): -1%
growth inhibition ([11]; at 33.0 µM): 5%
growth inhibition [11, 18]: 32%
growth inhibition ([11]; at 50.0 µM): 12.1%
growth inhibition ([11]; at 100.0 µM): 13%
growth inhibition ([12]; at 1.2 µM): 0%
growth inhibition ([12]; at 3.7 µM): 2%
growth inhibition ([12]; at 11.0 µM): 5%
growth inhibition ([12]; at 33.0 µM): 11%
growth inhibition ([12]; at 100.0 µM): 15%
growth inhibition ([13]; at 1.2 µM): 3%
growth inhibition ([13]; at 3.7 µM): 6%
growth inhibition ([13]; at 11.0 µM): 7%
growth inhibition ([13]; at 33.0 µM): 19%
growth inhibition ([13]; at 100.0 µM): 22%
growth inhibition [14, 17]: 17%
growth inhibition [14, 18]: -1%
growth inhibition ([14]; at 50.0 µM): 5.05%
growth inhibition ([15]; at 1.2 µM): 10%
growth inhibition ([15]; at 3.7 µM): 11%
growth inhibition ([15]; at 11.0 µM): 16%
growth inhibition ([15]; at 33.0 µM): 26%
growth inhibition ([15]; at 100.0 µM): 37%

N#Cc1nc(Nc2ccc(Cl)cc2)sc1N
growth inhibition ([1]; at 1.2 µM): -33%
growth inhibition ([1]; at 3.7 µM): -29%
growth inhibition ([1]; at 11.0 µM): -25%
growth inhibition ([1]; at 33.0 µM): 32%
growth inhibition ([1]; at 100.0 µM): 80% (active)
growth inhibition ([2]; at 1.2 µM): -6%
growth inhibition ([2]; at 3.7 µM): -4%
growth inhibition ([2]; at 11.0 µM): -16%
growth inhibition ([2]; at 33.0 µM): 41%
growth inhibition ([2]; at 100.0 µM): 73% (active)
growth inhibition ([3]; at 1.2 µM): -36%
growth inhibition ([3]; at 3.7 µM): -27%
growth inhibition ([3]; at 11.0 µM): -17%
growth inhibition ([3]; at 33.0 µM): -1%
growth inhibition ([3]; at 100.0 µM): 36%
growth inhibition ([4]; at 1.2 µM): -6%
growth inhibition ([4]; at 3.7 µM): -10%
growth inhibition ([4]; at 11.0 µM): 1%
growth inhibition ([4]; at 33.0 µM): 80% (active)
growth inhibition ([4]; at 100.0 µM): 94% (active)
growth inhibition ([5]; at 1.2 µM): -4%
growth inhibition ([5]; at 3.7 µM): -9%
growth inhibition [5, 17]: 18%
growth inhibition ([5]; at 11.0 µM): -1%
growth inhibition ([5]; at 33.0 µM): 27%
growth inhibition [5, 18]: -8%
growth inhibition ([5]; at 50.0 µM): 89.2% (active)
growth inhibition ([5]; at 100.0 µM): 61%
growth inhibition ([6]; at 1.2 µM): -37%
growth inhibition ([6]; at 3.7 µM): -8%
growth inhibition [6, 17]: 8%
growth inhibition ([6]; at 11.0 µM): -15%
growth inhibition ([6]; at 33.0 µM): 19%
growth inhibition [6, 18]: 53%
growth inhibition ([6]; at 50.0 µM): 36.1%
growth inhibition ([6]; at 100.0 µM): 42%
growth inhibition ([7]; at 1.2 µM): -31%
growth inhibition ([7]; at 3.7 µM): -19%
growth inhibition ([7]; at 11.0 µM): -16%
growth inhibition ([7]; at 33.0 µM): 34%
growth inhibition ([7]; at 100.0 µM): 91% (active)
growth inhibition [8, 17]: 9%
growth inhibition [8, 18]: 30%
growth inhibition ([8]; at 50.0 µM): 76.2% (active)
growth inhibition ([9]; at 1.2 µM): 25%
growth inhibition ([9]; at 3.7 µM): 20%
growth inhibition ([9]; at 11.0 µM): 27%
growth inhibition ([9]; at 33.0 µM): 58%
growth inhibition ([9]; at 100.0 µM): 44%
growth inhibition [10, 17]: 39%
growth inhibition [10, 18]: 92% (active)
growth inhibition ([10]; at 50.0 µM): 84.6% (active)
growth inhibition ([11]; at 1.2 µM): 18%
growth inhibition ([11]; at 3.7 µM): 23%
growth inhibition [11, 17]: 10%
growth inhibition ([11]; at 11.0 µM): 17%
growth inhibition ([11]; at 33.0 µM): 32%
growth inhibition [11, 18]: 70% (active)
growth inhibition ([11]; at 50.0 µM): 86% (active)
growth inhibition ([11]; at 100.0 µM): 94% (active)
growth inhibition ([12]; at 1.2 µM): -20%
growth inhibition ([12]; at 3.7 µM): -36%
growth inhibition ([12]; at 11.0 µM): -20%
growth inhibition ([12]; at 33.0 µM): 81% (active)
growth inhibition ([12]; at 100.0 µM): 84% (active)
growth inhibition ([16]; at 1.2 µM): 1%
growth inhibition ([16]; at 3.7 µM): 27%
growth inhibition ([16]; at 11.0 µM): 21%
growth inhibition ([16]; at 33.0 µM): 64%
growth inhibition ([16]; at 100.0 µM): 94% (active)
growth inhibition [14, 17]: -29%
growth inhibition [14, 18]: -24%
growth inhibition ([14]; at 50.0 µM): 49.9%
growth inhibition ([15]; at 1.2 µM): -17%
growth inhibition ([15]; at 3.7 µM): -17%
growth inhibition ([15]; at 11.0 µM): -3%
growth inhibition ([15]; at 33.0 µM): 44%
growth inhibition ([15]; at 100.0 µM): 91% (active)
